Reference: PubChem BioAssay (NCATS)
Records with an inconclusive call do not appear. Entries that show only a call come without a potency. The source made the active and inactive calls. Calls follow the shape of the dose curve; as a rule, active = well fitted inhibition curve with a large enough effect; inconclusive = small, poorly fitted or top-dose-only effect; inactive = flat fitted curve, though single readings scatter.

Test system: MKL-2
Test: qHTS assay to identify novel small-molecules to repurpose for Merkel cell carcinoma treatment (AID 1296009); also: nearly all actives have a fitted effect of over 60% in size
Conditions: MCC and control cell lines, CellTiter-Glo viability, 72 h; series mostly up to 46 µM
In short: (§1)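 Dose-response viability screen; 72 hr exposure at 37 degree celsius; CellTiter-Glo added, 10 min room temperature, luminescence read; RLUs scaled between no-cell and DMSO wells.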
Potency is read from the fitted curve at half-maximal effect.

| Compound | Potency |
| --- | --- |
| COc1nccc(-c2c(-c3ccc(F)cc3)ncn2C2CCC(O)CC2)n1 (stereo not given) | inactive |
| CC(C)(C)c1nc(-c2cccc(NS(=O)(=O)c3c(F)cccc3F)c2F)c(-c2ccnc(N)n2)s1 | inactive |
| C[C@H](c1ccc(F)cc1CCCC(=O)O)N(c1cc(F)ccc1F)S(=O)(=O)c1ccc(Cl)cc1 | inactive |
| O=S(=O)(O)c1ccc2cc(N=Nc3cc(S(=O)(=O)O)c4cccnc4c3O)ccc2c1 | inactive |
| O=C(Nc1cccc(C(F)(F)F)c1)Nc1cc(S(=O)(=O)NC2CC2)ccc1-c1ccsc1 | inactive |
| C[C@@H](NC(=O)c1ncnc(N)c1Cl)c1ncc(C(=O)Nc2cc(C(F)(F)F)c(Cl)cn2)s1 | inactive |
| COc1ccc(-c2ccc3ncc4c(c3c2)n(-c2ccc(N3CCNCC3)c(C(F)(F)F)c2)c(=O)n4C)cn1 | 41.8 nM (active) |
| O=c1[nH]c(=O)n([C@H]2C[C@@H](O)[C@@H](CO)O2)cc1I | inactive |
| COC1CCC(C(=O)c2ccc3nc4c(cc3c2)CCCO4)CC1 (stereo not given) | inactive |
| CC(C)C[C@@H](C(=O)N[C@H](C(=O)OC1CCCC1)c1ccccc1)[C@H](O)C(=O)NO | 23500 nM (active) |
| C#CCN(C)CC1=Cc2ccccc2Oc2ccccc21 | inactive |
| C[C@@H](O[C@H]1OCCN(Cc2n[nH]c(=O)[nH]2)[C@@H]1c1ccc(F)cc1)c1cc(C(F)(F)F)cc(C(F)(F)F)c1 | inactive |
| CC1=C[C@@H]2[C@@H]([C@@H](O)C[C@@]3(C)[C@H]2C[C@@H](C)[C@]3(O)C(=O)CO)[C@@]2(C)Cc3cnn(-c4ccccc4)c3C=C12 | inactive |
| CNC(=O)c1cc(COc2nnc(Nc3ccc(Cl)cc3)c3ccoc23)ccn1 | inactive |
| CN1c2ccccc2C(=O)N2CCc3c([nH]c4ccccc34)C21 (stereo not given) | inactive |
| CN(C)CC[C@H](CSc1ccccc1)Nc1ccc(S(=O)(=O)NC(=O)c2ccc(N3CCN(Cc4ccccc4-c4ccc(Cl)cc4)CC3)cc2)cc1[N+](=O)[O-] | 235 nM (active) |
| NS(=O)(=O)c1cc(Cl)c(Cl)c(S(N)(=O)=O)c1 | inactive |
| O=C1Nc2ccc(I)cc2C1=Cc1cc(Br)c(O)c(Br)c1 | inactive |
| N#Cc1ccc(Oc2ccc3c(c2)COB3O)cc1 | inactive |
| CC(C)C[C@H](NC(=O)c1cc2ccccc2s1)C(=O)N1CCN(C(=O)[C@H](CO)NS(=O)(=O)c2ccc(Cl)cc2Cl)CC1 | inactive |
| CN(C)c1nc(Cc2ccc(NC(=O)c3ccc(C(F)(F)F)cc3)cc2)nc(N(C)C)c1CC(=O)O | inactive |
| Cc1cc(C(C)Nc2ccccc2)c2nc(N3CCOCC3)cc(=O)n2c1 (stereo not given) | inactive |
| O=S(=O)(NCCNCC=Cc1ccc(Br)cc1)c1cccc2cnccc12 | 5260 nM (active) |
| CN1C(=O)C(Cc2c[nH]c3ccccc23)NC1=S (stereo not given) | inactive |
| CNc1nc(Nc2ccc(C(=O)N3CCOCC3)cc2OC)ncc1Cl | inactive |

Test system: UISO
Test: as above
Conditions: MCC and control cell lines, CellTiter-Glo viability, 72 h; series mostly up to 46 µM
In short: as §1

| Compound | Potency |
| --- | --- |
| OC[C@H]1O[C@@H](OCCc2ccc(O)cc2)[C@H](O)[C@@H](O)[C@H]1O | inactive |
| CC(C)(OCc1nn(Cc2ccccc2)c2ccccc12)C(=O)O | inactive |
| c1ccc(-c2oc3ncnc(NC[C@@H]4CCCO4)c3c2-c2ccccc2)cc1 | inactive |
| CC(C)(O)CC(=O)NCCn1ccc2ncnc(Nc3ccc(Oc4cccc(C(F)(F)F)c4)c(Cl)c3)c21 | inactive |
| CC(=O)Nc1cccc(-n2c(=O)n(C3CC3)c(=O)c3c(Nc4ccc(I)cc4F)n(C)c(=O)c(C)c32)c1 | inactive |
| CN1CCN(c2cccc(Nc3nc4c(-c5ccc(S(C)(=O)=O)cc5)cccn4n3)c2)CC1 | inactive |
| CCCCn1c(=O)n(Cc2ccccc2F)c(=O)c2[nH]c(Cc3ccc(NC(C)=O)cc3)nc21 | inactive |
| CC1CCN(c2cc(N3CCN(C)CC3)ccc2NC(=O)c2cc(C#N)c[nH]2)CC1 | inactive |
| Cc1nc(C(=O)NCC(=O)O)c(O)c2ccc(Oc3ccccc3)cc12 | inactive |
| Cc1cnc(Nc2cccc(CN3CCOCC3)c2)nc1Nc1cccc(S(=O)(=O)NC(C)(C)C)c1 | inactive |
| COc1nccc(-c2c(-c3ccc(F)cc3)ncn2C2CCC(O)CC2)n1 (stereo not given) | inactive |
| CC(C)(C)c1nc(-c2cccc(NS(=O)(=O)c3c(F)cccc3F)c2F)c(-c2ccnc(N)n2)s1 | inactive |
| C[C@H](c1ccc(F)cc1CCCC(=O)O)N(c1cc(F)ccc1F)S(=O)(=O)c1ccc(Cl)cc1 | inactive |
| O=S(=O)(O)c1ccc2cc(N=Nc3cc(S(=O)(=O)O)c4cccnc4c3O)ccc2c1 | inactive |
| O=C(Nc1cccc(C(F)(F)F)c1)Nc1cc(S(=O)(=O)NC2CC2)ccc1-c1ccsc1 | inactive |
| C[C@@H](NC(=O)c1ncnc(N)c1Cl)c1ncc(C(=O)Nc2cc(C(F)(F)F)c(Cl)cn2)s1 | inactive |
| COc1ccc(-c2ccc3ncc4c(c3c2)n(-c2ccc(N3CCNCC3)c(C(F)(F)F)c2)c(=O)n4C)cn1 | 23.5 nM (active) |
| CC1=C[C@@H]2[C@@H]([C@@H](O)C[C@@]3(C)[C@H]2C[C@@H](C)[C@]3(O)C(=O)CO)[C@@]2(C)Cc3cnn(-c4ccccc4)c3C=C12 | inactive |
| CN1c2ccccc2C(=O)N2CCc3c([nH]c4ccccc34)C21 (stereo not given) | inactive |
| NS(=O)(=O)c1cc(Cl)c(Cl)c(S(N)(=O)=O)c1 | inactive |
| N#Cc1ccc(Oc2ccc3c(c2)COB3O)cc1 | inactive |
| CN(C)c1nc(Cc2ccc(NC(=O)c3ccc(C(F)(F)F)cc3)cc2)nc(N(C)C)c1CC(=O)O | inactive |
| Cc1cc(C(C)Nc2ccccc2)c2nc(N3CCOCC3)cc(=O)n2c1 (stereo not given) | inactive |
| CN1C(=O)C(Cc2c[nH]c3ccccc23)NC1=S (stereo not given) | inactive |
| CNc1nc(Nc2ccc(C(=O)N3CCOCC3)cc2OC)ncc1Cl | inactive |
